Source: PubChem
KKLEB tox – reduces viability of KKLEB cystic fibrosis airway cells; actives 0.36% (n = 360,000); KKLEB CF airway cells viability, ATPlite luminescence, overnight; hits give low values; cells stimulated with P. aeruginosa culture filtrate; activity change (cytotoxicity), % at 5 µM;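 active means corrected activity change at or below -50% at 5 µM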
TWEAK-Fn14 inh – TWEAK-Fn14 signaling inhibition; actives 2% (n = 360,000); AID 1159606; TWEAK-stimulated Fn14 reporter cells, luciferase luminescence, 8 h; inhibition, % at 10 µM; in the data active means inhibition above about 50%
HIF-2a block – HIF-2a inhibition. 786-0 RCC cells HIF-2a reporter, luciferase luminescence, overnight. inhibition, % at 18.8 µM. actives 0.72% (n = 360,000). AID 624352;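 active means inhibition of the luminescence signal of 40% or more relative to plate controls, in a single-dose primary screen at 18.75 µM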
TROY signal inh – blocks TROY-dependent signaling in reporter cells; inhibition, % at 10 µM; actives 0.98% (n = 360,000); AID 1347056; Q293 LMP1-TROYcd NF-kB luciferase reporter, 4 h;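 active means compounds whose plate-normalised and pattern-corrected inhibition of the luciferase reporter signal at the single screening dose is 50% or more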
CF NFkB inh – inhibitors of cystic fibrosis induced NF-kB | KKLEB NF-kB-GFP reporter, PAF-induced, GFP fluorescence overnight | inhibition, % at 5 µM | actives 0.86% (n = 360,000) | AID 588850;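 active means at least 50% inhibition at 5 µM, scaled per plate between neutral and stimulator controls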;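 further: PAF is a Pseudomonas aeruginosa culture filtrate used as stimulus; plate controls were PAF-stimulated DMSO wells for no effect and unstimulated DMSO wells for full effect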
Peg3 promoter – reduces Peg3 promoter-driven luciferase expression in HeLa; actives 1.7% (n = 360,000); inhibition, % at 20 µM; HeLa PEG-Prom luciferase reporter, luminescence, overnight; AID 588405;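 active means inhibition of at least 50% at 20 µM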
CF NFkB inh conf – confirmation of cystic fibrosis induced NF-kB inhibitors | shares compounds with CF NFkB inh | KKLEB CF airway cells, PAF-induced NF-kB-GFP fluorescence, overnight | inhibition, % at 5 µM | actives 64% (n = 1,300); in the data active means inhibition above about 40%;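 further: stimulus PAF is a Pseudomonas aeruginosa filtrate and not platelet activating factor; plate controls were DMSO wells with stimulus for no effect and unstimulated DMSO wells for full effect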
Mdm2-MdmX confirm – Mdm2/MdmX (human) interaction inhibition, confirmed. shares compounds with HIF-2a block. SaOS-2 split-luciferase Mdm2/MdmX complementation, luminescence. inhibition, % at 8 µM. actives 99% (n = 740);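 active means mean inhibition of the luminescence signal across two replicates at or above 26 percent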
Target sequence (O15151 whole entry, looked up): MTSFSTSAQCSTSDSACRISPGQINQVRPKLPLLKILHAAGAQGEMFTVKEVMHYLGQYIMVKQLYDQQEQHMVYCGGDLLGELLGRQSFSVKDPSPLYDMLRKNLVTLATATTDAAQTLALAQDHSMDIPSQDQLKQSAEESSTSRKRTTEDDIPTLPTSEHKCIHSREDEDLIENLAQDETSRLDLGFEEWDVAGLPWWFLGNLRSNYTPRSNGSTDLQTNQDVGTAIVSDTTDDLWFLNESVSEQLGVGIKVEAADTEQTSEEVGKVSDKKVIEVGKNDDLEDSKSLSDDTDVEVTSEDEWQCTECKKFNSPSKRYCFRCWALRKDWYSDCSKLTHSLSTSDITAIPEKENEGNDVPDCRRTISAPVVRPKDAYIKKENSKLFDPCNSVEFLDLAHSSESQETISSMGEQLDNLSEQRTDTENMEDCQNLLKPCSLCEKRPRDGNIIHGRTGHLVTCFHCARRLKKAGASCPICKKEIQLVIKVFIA
Target sequence (Q00987 whole entry, looked up): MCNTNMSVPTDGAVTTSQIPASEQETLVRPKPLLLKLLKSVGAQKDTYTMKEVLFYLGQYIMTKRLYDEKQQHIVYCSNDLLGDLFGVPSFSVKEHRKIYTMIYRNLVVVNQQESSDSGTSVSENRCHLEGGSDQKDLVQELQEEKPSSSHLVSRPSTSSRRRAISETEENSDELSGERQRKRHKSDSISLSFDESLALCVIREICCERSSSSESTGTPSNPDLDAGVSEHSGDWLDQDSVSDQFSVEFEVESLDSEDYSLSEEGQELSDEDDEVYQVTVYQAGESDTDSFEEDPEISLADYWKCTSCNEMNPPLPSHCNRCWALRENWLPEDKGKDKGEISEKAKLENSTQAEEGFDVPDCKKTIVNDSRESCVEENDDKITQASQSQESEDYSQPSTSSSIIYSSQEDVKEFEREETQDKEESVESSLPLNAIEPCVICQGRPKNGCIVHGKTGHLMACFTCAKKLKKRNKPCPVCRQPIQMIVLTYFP
HIF-2a conf – HIF-2a inhibition, single concentration confirmation. 786-0 RCC cells, HIF-2a luciferase reporter luminescence, overnight. shares compounds with HIF-2a block. inhibition, % at 18.8 µM. actives 56% (n = 1,800). AID 651580;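 active means mean inhibition across four replicates of at least 40 percent at the single tested concentration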
HIF-1a cs – inhibits HIF-1a reporter, a counter-screen for HIF-2a inhibitors | shares compounds with HIF-2a block | MiaPaCa-2 HIF-1a luciferase reporter, desferoxamine, overnight | inhibition, % at 18.8 µM | actives 72% (n = 1,800) | AID 651589;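 active means mean inhibition of the reporter signal across four replicates at the single tested dose of 50% or more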
* = called active by the depositor; nt = no result given. Most compounds without a hit are left out; they make up all but 4% or so of the library.

SMILES | KKLEB tox | TWEAK-Fn14 inh | HIF-2a block | TROY signal inh | CF NFkB inh | Peg3 promoter | CF NFkB inh conf | HIF-2a conf | HIF-1a cs | others
Cc1ccc(NC(=O)c2cc(N3C(=O)C=CC3=O)ccc2N2CCOCC2)cc1 | 1 | 15 | 69* | -7 | 12 | 108* | nt | 69* | 18
O=C(c1ccc(Br)cc1)C(CN1CCOCC1)c1ccccc1 (configuration not stated) | -64* | 58* | 70* | 0 | 62* | 50 | nt | -10 | -31
O=[N+]([O-])c1ccc(N2CCN(C(=S)Nc3ccccc3)CC2)cc1 | 7 | -4 | 5 | 1 | -12 | 3 | nt | nt | nt
Cc1cccc(CS(=O)(=O)c2ncc(Cl)c(C(=O)NCc3ccccc3)n2)c1 | -26 | 97* | 69* | 63* | 86* | 97* | 82* | 69* | 62*
CCN(CC)CCNC(=O)C(Cl)=C1C(Cl)=C(Cl)C(Cl)=C1Cl | 4 | 28 | 67* | 9 | -18 | 97* | nt | 31 | 61*
CCN1CCN(CCCN(Cc2ccco2)C(=S)Nc2cc(Cl)ccc2C)CC1 | 1 | -9 | 28 | 9 | -10 | 4 | nt | nt | nt
COC(=O)c1ccc2nc(NC(=O)CCS(=O)(=O)c3ccccc3)sc2c1 | -34 | 37 | 13 | -43 | 58* | 21 | 30 | nt | nt
CN(C)c1ccc(-c2cc(O)c3ncccc3c2)cc1 | -2 | -71 | -213 | -56 | -18 | -146 | nt | nt | nt
C=C(C)[C@@H]1CC[C@]2(C(=O)O)CC[C@]3(C)[C@H](CC[C@@H]4[C@@]5(C)CC[C@H](O)C(C)(C)[C@@H]5CC[C@]43C)[C@@H]12 | 5 | -39 | 4 | 4 | 70* | 54* | 56* | nt | nt
FC(F)(F)c1nnc2c(Sc3ccc(Cl)cc3)nc3ccccc3n12 | -17 | 61* | 41* | -52 | 104* | 67* | 101* | 10 | 46
Oc1cccc(/C=N/NC(=S)Nc2cccnc2)c1O | 0 | 3 | -52 | -51 | 17 | -8 | nt | nt | nt
CC(=O)c1cc2c(cc1NC(=O)Cn1nc(-c3ccc(C)cc3)ccc1=O)OCO2 | -4 | 0 | 5 | -6 | 0 | 27 | nt | nt | nt
CCc1ccc(NC(=O)Cn2ncc3c4ccccc4n(C)c3c2=O)cc1 | 2 | 13 | 9 | -2 | -12 | 5 | nt | nt | nt
CCOC(=O)/C=C/C(=O)Nc1ccccc1-c1ccccc1NC(=O)/C=C/C(=O)OCC | -4 | 58* | 55* | -52 | 56* | 70* | -34 | 14 | 45
Cc1nc2sc(C(N)=O)c(N)c2c2c1CCCC2 | 7 | 23 | 10 | -9 | 70* | -28 | 98* | nt | nt | Mdm2-MdmX confirm=92*
CCOC(=O)c1c2c([nH]c(=S)c1C#N)CCCC2 | 2 | -3 | 22 | -9 | 9 | 19 | nt | nt | nt
CCc1ccc(-c2nn(Cc3ccccc3)cc2C(=O)NCC2CCCO2)cc1 (configuration not stated) | -3 | -6 | -16 | -13 | -5 | -10 | nt | nt | nt
Nc1c(C(O)(C(F)(F)F)C(F)(F)F)ccc2ccccc12 | 4 | 13 | 13 | 15 | -5 | 3 | nt | nt | nt
COc1ccc(-c2cc(NC=O)c3ncc(-c4cccc(C(F)(F)F)c4)n3c2)c(OC)c1 | 1 | 23 | 1 | 4 | -14 | 16 | nt | nt | nt
C=CCN1c2ccccc2[C@]23C[C@@H](C(=O)OC)N(C(=O)c4ccc(Br)cc4)C2=NC(C(=O)OC)=C(C(=O)OC)[C@H]13 | -30 | 61* | -12 | 31 | 71* | 74* | 58* | nt | nt | Mdm2-MdmX confirm=96*
c1ccc(-c2ccccc2OCCCN2CCCCC2)cc1 | 3 | 15 | 12 | -10 | 3 | 6 | nt | nt | nt
CCOc1cccc2sc(N(CCCN(C)C)C(=O)Cc3ccccc3)nc12 | 6 | 1 | 13 | 4 | -2 | -32 | nt | nt | nt
Clc1cc(NCc2ccccc2)ncn1 | 3 | -7 | -3 | 10 | 8 | -13 | nt | nt | nt
Cc1cc(C)c(C(=O)/C=C/c2ccc(C(C)C)cc2)c(=O)[nH]1 | -22 | 93* | 59* | 55* | 59* | 68* | 53* | 53* | 102* | Mdm2-MdmX confirm=103*
O=C(Cn1c(=O)c2cccn2c2ccccc21)Nc1cc(F)ccc1F | 8 | -5 | 9 | -20 | -24 | -1 | nt | nt | nt
SMILES | KKLEB tox | TWEAK-Fn14 inh | HIF-2a block | TROY signal inh | CF NFkB inh | Peg3 promoter | CF NFkB inh conf | HIF-2a conf | HIF-1a cs | others
COCCCNc1nc2nonc2nc1N1CCN(C2CCCC2)CC1 | -2 | -4 | 11 | 5 | 7 | 3 | nt | nt | nt
COCCn1c(C)cc(C(=O)COC(=O)c2ccc3ncsc3c2)c1C | -3 | 0 | -94 | -9 | 15 | -205 | nt | nt | nt
O=C(c1nnsc1S(=O)c1ccc(Cl)cc1)N1CCOCC1 (configuration not stated) | -6 | 86* | 28 | 51* | 84* | 101* | 105* | nt | nt | Mdm2-MdmX confirm=102*
COc1cccc(-c2ccc3ncnc(NCc4ccc5c(c4)OCO5)c3c2)c1 | -6 | 80* | -35 | 31 | 80* | -25 | 81* | nt | nt | Mdm2-MdmX confirm=85*
Cc1ccccc1N1CCN(CCCN2C(=O)CC(=C(c3ccccc3)c3ccccc3)C2=O)CC1 | -8 | -8 | 11 | 2 | 2 | 17 | nt | nt | nt
O=C(Nc1ccc(N2CCCC2)c(Cl)c1)c1ccc([N+](=O)[O-])o1 | -46 | 26 | 84* | -36 | 70* | 110* | -26 | 50* | 107*
COC(=O)C1=C(C(=O)OC)[C@@H]2N(Cc3ccccc3)c3ccccc3[C@@]23C[C@@H](C(=O)OC)N(C(=O)c2ccc(Br)cc2)C3=N1 | -24 | 54* | 2 | 10 | 69* | 84* | 78* | nt | nt | Mdm2-MdmX confirm=98*
Cc1nnnn1/C(=C\c1ccccc1)C(=O)OCC(=O)Nc1cccc(S(=O)(=O)N(C)C)c1 | -16 | 72* | 42* | 26 | 63* | 106* | -51 | 79* | 22
Cn1ncc2c(O/N=C(\N)c3ccc(C(C)(C)C)cc3)ncnc21 | -44 | 100* | 93* | 32 | 58* | 112* | 88* | 98* | -198 | Mdm2-MdmX confirm=103*
C#CCN(C[C@@H]1[C@@H](OC(=O)NCc2ccco2)[C@@H](OC(=O)NCc2ccco2)Cn2c(=O)ccc(=O)n21)S(=O)(=O)c1ccc(C)cc1 | -21 | 38 | 43* | 18 | 66* | 95* | 52* | 44* | 107*
